The source made the active and inactive calls. How the source made its calls: active means hit-call score of the fitted dose curve at least 0.9, where 1 is the maximum; inactive means score below 0.9.
The compounds below were run on Urokinase-type plasminogen activator receptor (uPAR), PLAUR (gene 5329) (assay: BSK_BE3C_uPAR: BioMAP Diversity Plus: BE3C Assay for Urokinase-type plasminogen activator receptor (uPAR) Biomarker Activity (AID 2283039;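 on outcome: cells exposed to compound for one day before measurement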)). Conditions: primary human bronchial epithelial cells; actives raise or lower the signal.
Method: BSK_BE3C is a cell-based, multiplexed-readout assay that uses bronchial epithelial cell, a human lung primary cell, with measurements taken at 24 hours after chemical dosing in a 96-well plate.BSK_BE3CAR is an assay component measured in the BSK_BE3C assay. It measures uPAR antibody related to regulation of gene expression using ELISA technology.Data from the assay component BSK_BE3CAR was analyzed into 1 assay endpoint. This assay endpoint, BSK_BE3CAR, was analyzed with bidirectional fitting relative to DMSO as the negative control and baseline of activity. Using a type of binding reporter, gain or loss-of-signal activity can be used to understand changes in the signaling as they relate to the gene PLAUR. Furthermore, this assay endpoint can be referred to as a primary readout, because this assay has produced multiple assay endpoints where this one serves a signaling function. To generalize the intended target to other relatable targets, this assay endpoint is annotated to the cytokine intended target family, where the subfamily is plasmogen activator.
The levels of cell surface (or secreted, indicated by the prefix "s") biomarker endpoints were measured by ELISA. Overt cytotoxicity to cells in confluent adherent cultures (all systems other than the BT system) was assessed by measuring total protein levels using sulforhodamine B (SRB) staining in parallel cultures at the time of biomarker measurements, indicated as SRB endpoints. For proliferation assays for adherent cell types, individual cell types are cultured at sub-confluence and relative cell numbers quantified by SRB staining at time points optimized for each system (48 h: 3C and CASM3C systems; 72 h: BT and HDF3CGF systems; 96 h: SAg system). SRB was performed by staining cells with 0.1% SRB after fixation with 10% TCA and reading wells at 560 nm.Viability and proliferation of PBMC (T cells) was quantified by Alamar Blue reduction for the SAg and BT systems. For PBMC viability (referred to as PBMC Cytotoxicity within the assay endpoint names), cells were plated (75,000/well in a 96-well plate) and then chemical samples added for 1 h before addition of activators, SEB and TSST-1 (20 ng/mL final concentration each). Cells were incubated for 90 h. Then, Alamar Blue (20 uL/well) (Invitrogen, Cat DAL1100) was added for 6 h, and the plates were read with a fluorescence microplate reader at 546/580 nm (excitation/emission). For PBMC proliferation, cells were plated and activated as above but incubated for only 16 h prior to addition of Alamar Blue. Plates were read after 6 h.

SMILES | outcome | AC50
CC(=O)OCCC(C)C | inactive | 
On1ccccc1=S |  | 9.61 µM (active)
CCC(C)(C)C(=O)O[C@H]1C[C@@H](C)C=C2C=C[C@H](C)[C@H](CC[C@@H]3C[C@@H](O)CC(=O)O3)[C@H]21 |  | 32.5 µM (active)
O=P(OC(CCl)CCl)(OC(CCl)CCl)OC(CCl)CCl | inactive | 
CC[C@H]1OC(=O)[C@H](C)[C@@H](O[C@H]2C[C@@](C)(OC)[C@@H](O)[C@H](C)O2)[C@H](C)[C@@H](O[C@@H]2O[C@H](C)C[C@H](N(C)C)[C@H]2O)[C@](C)(O)C[C@@H](C)C(=O)[C@H](C)[C@@H](O)[C@]1(C)O | inactive | 
CN(C)c1ccc(Cc2ccc(N(C)C)cc2)cc1 | inactive | 
NC(=O)NO | inactive | 
Cn1c(=O)c2c(ncn2C)n(C)c1=O | inactive | 
CCOc1cccc(-n2cc(C(=O)N3CCN(c4cc(C(=O)O)c5ccccc5c4)CC3)nc2-c2ccc(C)cc2)c1 |  | 15.7 µM (active)
Fc1ccccc1[C@@H](F)COC1CCC(Nc2ncnc3[nH]ncc23)CC1 (stereo not given in full) | inactive | 
CCCCC(CC)COC(=O)c1ccc(C(=O)OCC(CC)CCCC)cc1 (stereo not given) | inactive | 
COC(=O)c1c(Cl)c(Cl)c(C(=O)OC)c(Cl)c1Cl | inactive | 
CC(C)=CCC/C(C)=C\CO | inactive | 
CCOCCOCCOCCO | inactive | 
O=C(O)CC(O)C(=O)O (stereo not given) | inactive | 
CC(C)(O)c1coc(S(=O)(=O)NC(=O)Nc2c3c(cc4c2CCC4)CCC3)c1 | inactive | 
CC/C(=C\C(=N/O)C(N)=O)C(C)[N+](=O)[O-] (stereo not given) | inactive | 
CNS(=O)(=O)c1cc(C(=O)N2CCC(CCN3C4CCC3CC(n3c(C)nc5ccccc53)C4)(c3cccc(F)c3)CC2)c(Cl)cc1F (stereo not given) | inactive | 
Nc1cccc(N)c1 | inactive | 
Cc1ccc(N)cc1O | inactive | 

SMILES | outcome | AC50
Oc1ccc2c(c1)-c1ccccc1C2 | inactive | 
C=CC(=C)CCC=C(C)C | inactive | 
O=C(O)c1cccc(N(Cc2cccnc2)c2ccc(OC(F)F)c(OC(F)F)c2)c1 | inactive | 
CCCCC(CC)COC(=O)CCCCCCCCC(=O)OCC(CC)CCCC (stereo not given) | inactive | 
C1N2CN3CN1CN(C2)C3 | inactive | 
O=C(NS(=O)(=O)/C=C/c1ccccc1)c1ccc(F)cc1Cl | inactive | 
Cc1ccc(S(=O)(=O)O)cc1C | inactive | 
CC(C)=CCCC(C)=CC=O | inactive | 
O=C(O)c1cccc(Oc2ccccc2)c1 | inactive | 
CC1=CC(=O)CC(C)(C)C1 | inactive | 
CCOC(=O)COc1ccc2c(c1)CC(NCC(O)c1cccc(Cl)c1)CC2 (stereo not given) | inactive | 
Cc1[nH]cnc1C[C@H]1CCc2c(C)c3ccccc3n2C1=O |  | 24.1 µM (active)
C=CCCCCCCCCC(=O)O | inactive | 
CCOC(=O)c1ccc(C2CCC(NC[C@H](O)COc3ccc(O)c(NS(C)(=O)=O)c3)CC2)cc1 (stereo not given in full) | inactive | 
CCCCCCCCCCCCCCCO | inactive | 
O=C1CCC(N2C(=O)c3ccccc3C2=O)C(=O)N1 (stereo not given) | inactive | 
CCCCCCCCO | inactive | 
Clc1nc(Cl)c(Cl)c(Cl)c1Cl | inactive | 
CCN(C(=O)c1cc(C)cc(OC[C@H](C)Nc2ccncc2)c1)C(C)C | inactive | 
COc1cccc(-c2ccc(/C=C\CN3CCCCCC3)cc2Cl)c1 |  | 25.2 µM (active)
